# Source: the supplement of paper PMC6555819
# Tests used:
# Assay in all cases: PBM binding z-score (relative to random genomic background probes); higher = stronger binding; sequences stand for … in GC…GCGATTGACAGCGTAGAATGAAGG
# [1] = tested on: FXR:RXRa (NR concentration 270 nM, RXRa partner concentration 90 nM)
# Outline: (§1)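 For binding z-scores, the reference was random background probes on custom Agilent 4×180K protein-binding microarrays. These arrays were incubated 1 h with ligand-free nuclear receptor dimers in PBS pH 7.4, 2% milk, 0.02% Triton X-100, 1 mM DTT, 0.2 mg/mL BSA and 0.4 mg/ml salmon testes DNA. Fluorescence was scanned after antibody detection of each partner (one per run) and regression-normalized.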
# [2] = tested on: LXRa:RXRa (NR concentration 270 nM, RXRa partner concentration 90 nM)
# Outline: as §1
# [3] = tested on: LXRa homodimer (NR concentration 270 nM)
# Outline: as §1
# [4] = tested on: LXRb:RXRa (NR concentration 270 nM, RXRa partner concentration 90 nM)
# Outline: as §1
# [5] = tested on: LXRb homodimer (NR concentration 270 nM)
# Outline: as §1
# [6] = tested on: PPARa:RXRa (NR concentration 270 nM, RXRa partner concentration 90 nM)
# Outline: as §1
# [7] = tested on: PPARg:RXRa (NR concentration 180 nM, RXRa partner concentration 90 nM)
# Outline: as §1
# [8] = tested on: PPARg:RXRa 270nM:90nM, anti-RXR (NR concentration 270 nM, RXRa partner concentration 90 nM)
# Outline: as §1
# [9] = tested on: PPARg:RXRa 30nM:10nM, anti-RXR (NR concentration 30 nM, RXRa partner concentration 10 nM)
# Outline: as §1
# [10] = tested on: PPARg:RXRa 90nM:30nM, anti-RXR (NR concentration 90 nM, RXRa partner concentration 30 nM)
# Outline: as §1
# [11] = tested on: PPARg:RXRa DBDmut IVT, anti-RXR (DBD mutation: RXRa K156A/R161A, NR concentration 270 nM, RXRa partner concentration 90 nM)
# Outline: as §1
# [12] = tested on: PPARg:RXRa IVT, anti-PPARg (NR concentration 270 nM, RXRa partner concentration 90 nM)
# Outline: as §1
# [13] = tested on: PPARg DBDmut:RXRa IVT, anti-PPARg (DBD mutation: PPARg1 K132A/R137A, NR concentration 270 nM, RXRa partner concentration 90 nM)
# Outline: as §1
# [14] = tested on: PPARg DBDmut IVT, anti-PPARg (DBD mutation: PPARg1 K132A/R137A, NR concentration 270 nM)
# Outline: as §1
# [15] = tested on: PPARg homodimer (NR concentration 180 nM)
# Outline: as §1
# [16] = tested on: PXR:RXRa (NR concentration 270 nM, RXRa partner concentration 90 nM)
# Outline: as §1
# [17] = tested on: PXR homodimer (NR concentration 270 nM)
# Outline: as §1
# [18] = tested on: RARa:RXR (NR concentration 270 nM, RXRa partner concentration 90 nM)
# Outline: as §1
# [19] = tested on: RARa homodimer (NR concentration 270 nM)
# Outline: as §1
# [20] = tested on: RARb:RXRa (NR concentration 270 nM, RXRa partner concentration 90 nM)
# Outline: as §1
Sequence,PBM binding z-score [1],PBM binding z-score [2],PBM binding z-score [3],PBM binding z-score [4],PBM binding z-score [5],PBM binding z-score [6],PBM binding z-score [7],PBM binding z-score [8],PBM binding z-score [9],PBM binding z-score [10],PBM binding z-score [11],PBM binding z-score [12],PBM binding z-score [13],PBM binding z-score [14],PBM binding z-score [15],PBM binding z-score [16],PBM binding z-score [17],PBM binding z-score [18],PBM binding z-score [19],PBM binding z-score [20]
ATCTCTTGGTAAAAGTTCAGTGAATCCCGAGGAT,0.493,1.23,1.42,0.868,1.09,1.58,1.87,4.15,1.88,3.88,-0.122,0.894,0.627,0.652,1.46,1.83,1.58,1.1,1.12,2.37
TCGCGGAGGACACGAAAGGTCAGAGCTCGACATC,2.61,3.72,2.77,3.12,-0.812,3.59,1.18,2.51,0.965,1.95,0.791,1.5,0.00207,-0.746,2.36,3.97,0.407,4.24,1.04,4.03
ATCGAAAGGTCGATGTGAGTATAGAGAAAGGGAA,3.06,2.82,-0.178,2,0.549,3.35,1.66,1.77,1.02,1.33,0.226,1.15,1.83,0.629,0.753,1.77,0.123,2.36,0.145,3.26
ATCGAAATGTCGAAGGTGAGTATACCCACCCGAA,-0.36,-0.333,-0.285,-0.254,-0.151,0.29,0.913,0.538,0.133,0.522,-1.11,0.391,0.818,0.244,-0.161,-0.253,-0.511,0.116,-0.269,0.495
CGAACCAGGTCATCCAGGACAGTGAATACATTGA,5.37,3.75,1,3.05,0.375,4.67,4.89,4.6,1.51,3.59,5.15,5.48,1.46,0.673,2.01,2.98,3.52,3.1,1.01,3.95
CCCTACGGGTCAAGGTTATAGCACGGGTGGTACG,5.27,3.4,0.278,2.78,-0.151,4.7,3.55,4.19,1.1,2.75,-0.17,2.06,-0.206,-1.06,2.1,3.35,0.417,4.27,1.19,4.07
CAAACTAGCTCACAGAGGTCAAAGTCCGTGCGTA,4.84,5.04,5.7,4.99,1.59,4.82,2.1,3.38,1.05,2.74,0.877,2.03,0.153,0.182,4.66,5.9,3.09,6.47,2.88,3.87
TTATCAAGGTGAAGGTCGTTGATCCCTCTGTAGA,2.51,1.93,0.076,1.75,-0.0841,3.01,2.92,3.88,2.1,3.49,2.89,3.99,1.51,0.341,1.18,1.66,0.515,2.18,-0.235,2.21
GCGACTGGGGCAAATCAGGTTACCATAAGGTTGG,0.683,0.358,-0.1,0.749,-0.654,1.73,1.28,1.07,-0.18,0.553,4.37,3.69,-0.276,-0.972,0.782,1.1,-0.422,0.759,-0.444,1.14
CCTAGTCGGTCAAGGTCACACACGCTATAGGTAC,4.93,4.51,2.64,3.94,1.16,4.61,4.76,4.67,2.13,3.88,4.58,5.27,0.742,0.895,3.81,4.4,1.97,4.9,2.62,4.51
ACAGACAGGTGAGTGAAGTTAACTCAGCTGGACG,-0.59,-0.611,-0.779,-0.663,-0.63,-0.341,0.529,-0.616,-0.371,-0.832,0.505,0.404,-0.391,-0.406,-0.447,-0.325,-0.705,-0.744,-0.259,0.258
CTACTAAGGTGAACAAGGTCGTTGATTACTATTC,1.84,1.76,0.193,2.02,-0.227,3.07,1.47,1.99,0.156,1.06,3.87,3.07,0.656,0.383,1.12,3.22,2.35,3.18,0.606,2.4
TCACCAAGGTGAAAGGTCGTTGATGCACGCCTTG,3.32,3.01,-0.0102,2.68,-0.932,5.28,7.74,7.39,6.81,7.43,3.13,4.81,0.292,0.0423,0.508,3.77,-0.165,4.87,-0.322,3.17
